{"source": "PubChem BioAssay AID1645851", "about": "(National Center for Advancing Translational Sciences (NCATS), 2021)", "note": "Where “and” joins values, the source holds several entries; their conditions need not be identical. Equal entries are not always repeated. In all, about 140,000 compounds went through this assay and about 1,200 (0.86%) were called active. This excerpt belongs to a sample that is enriched for actives. Unmarked numbers belong to inactive results. Rule as the data show it: active = activity change below about -25%; inactive = the rest. % is scaled to controls: 0 for no effect and ±100 for the full control effect.", "data": [{"molecular_target": "Inositol hexakisphosphate kinase 1 (Homo sapiens) (UniProt Q92551)", "sequence (Q92551 whole entry, looked up)": "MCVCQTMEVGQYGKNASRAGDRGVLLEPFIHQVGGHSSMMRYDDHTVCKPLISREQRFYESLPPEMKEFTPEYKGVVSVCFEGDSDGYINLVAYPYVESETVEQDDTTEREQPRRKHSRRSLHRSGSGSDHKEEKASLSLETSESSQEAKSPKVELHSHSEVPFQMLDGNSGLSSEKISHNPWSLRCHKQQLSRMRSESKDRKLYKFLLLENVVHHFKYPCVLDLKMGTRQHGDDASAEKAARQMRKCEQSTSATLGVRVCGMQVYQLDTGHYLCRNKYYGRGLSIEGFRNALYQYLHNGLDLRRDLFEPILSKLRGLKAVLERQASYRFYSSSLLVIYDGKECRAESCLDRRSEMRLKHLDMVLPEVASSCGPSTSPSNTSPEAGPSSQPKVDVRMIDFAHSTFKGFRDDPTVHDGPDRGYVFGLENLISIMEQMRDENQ", "test": "Primary qHTS assay for small molecule inhibitors of Inositol hexaphosphate kinase 1 (IP6K1); also: series mostly up to about 58 µM", "conditions": "ADP-Glo luminescence, 2 h, stronger effect = lower value", "text": "Assay Provider: Huijun Wei, M.S., Ph.D. School of Medicine, Johns Hopkins University, Baltimore, MD Inositol hexakisphosphate kinases (IP6Ks) catalyze pyrophosphorylation of inositol hexakisphosphate (IP6) into inositol 5-diphospho-1,2,3,4,6-pentakisphosphate (IP7), which is involved in numerous areas of cell physiology including glucose homeostasis, blood coagulation and neurological development. Inhibition of IP6Ks may be effective for the treatment of Type II diabetes, thrombosis, and psychiatric disorders. We performed a quantitative high throughput screen (qHTS) of 158,410 compounds for IP6K1 inhibitors using ankinase activity ADP-Glo Max assay. […] Medicinal chemistry SAR efforts in three chemical series identified potent IP6K1 inhibitors, which were further validated in an orthogonal LC-MS IP7 analysis.\nPROTOCOL TABLE SEQUENCE No. (e.g., 1, 2, 3, etc.); […] (e.g., Cells, Incubation, Reagent, etc.); VALUE and DESCRIPTION. 1. Reagent, 3 uL of 1.3 mM ATP and 130 uM IP6 mixture in assay buffer was dispensed to a white, 1536-well assay plate. 2. Compound, 23 nL of compounds of the top two doses (57.5 uM and 19.1 uM final concentration) of the libraries were dispensed into the mixture using the Kalypsis pintool. 3. Reagent, 1 uL of 2.4 uM IP6K1 was dispensed to the assay plates. 4. Incubation, 2 hr incubation at room temperature. 5. Reagent, 2 uL of ADP-Glo reagent was added to the wells. 6. Incubation, 1 hr incubation at room temperature. 7. Reagent, 4 uL or ADP-Glo substate was added to the wells. 8. Incubation, 45 min incubation at room temperature. 9. Detection, luminescence signal was detected using the ViewLux microplate imager (PerkinElmer).", "values": [{"smiles": "Cc1ccccc1CC(=O)N1CCCC(n2cc(-c3nc(-c4ccccc4)no3)nn2)C1", "note": "(stereo not given)", "activity change": "9.4%"}, {"smiles": "CC(C)OCCCNC(=O)c1cc(-c2ccc(C(F)(F)F)cc2)nc2c1cnn2C", "activity change": "-2.02%"}, {"smiles": "COc1ccccc1N1CCN(S(=O)(=O)CCNC(=O)COc2ccc(F)cc2)CC1", "activity change": "-44.5% (active)"}, {"smiles": "CC(C)(C)OC(=O)N1CCC(c2c(C(=O)N3CCc4ccccc4C3)cnn2-c2ccc(F)cc2)CC1", "activity change": "-28.8% (active)"}, {"smiles": "Cc1ccc(-c2nnc3ccc(-c4ccoc4)nn23)nc1", "activity change": "-36.1% (active)"}, {"smiles": "O=C(NC1CCN(Cc2ccccc2)CC1)c1ccc(Cn2c(=O)c3ccccc3n(Cc3cccc(F)c3)c2=O)cc1", "activity change": "6.69%"}, {"smiles": "Cc1cn2nc(C(=O)Nc3cc(F)cc(F)c3)cc2c(N(C)Cc2ccccc2)n1", "activity change": "-5.8%"}, {"smiles": "O=C(NCCc1ccccc1F)c1ccc2nnc(-c3ccc(F)cc3)n2c1", "activity change": "1.1%"}, {"smiles": "O=C(c1ccccc1Cl)N1CCN(C(=O)c2nc3cccnc3n(Cc3ccccc3)c2=O)CC1", "activity change": "-2.58%"}, {"smiles": "Cc1ccccc1C(=O)N1CCCC(C(=O)N2CCC(c3ccccc3)CC2)C1", "note": "(stereo not given)", "activity change": "-2.33%"}, {"smiles": "CCc1ccc(N2C(=O)CN(S(=O)(=O)CC)CC2(C)C(=O)NC2CCCCC2)cc1", "note": "(stereo not given)", "activity change": "-13.3%"}, {"smiles": "COc1ccc(-n2nc(C3CCN(Cc4ccccn4)CC3)[nH]c2=O)cc1", "activity change": "7.19%"}, {"smiles": "CN1C(=O)CC(c2ccccc2)C1=O", "note": "(stereo not given)", "activity change": "10.2%"}, {"smiles": "CO[C@H]1C=CO[C@@]2(C)Oc3c(C)c(O)c4c(O)c(c(/C=N/N5CCN(C)CC5)c(O)c4c3C2=O)NC(=O)/C(C)=C\\C=C[C@H](C)[C@H](O)[C@@H](C)[C@@H](O)[C@@H](C)[C@H](OC(C)=O)[C@@H]1C", "activity change": "-33.1% (active)"}, {"smiles": "O=c1c2nc(-c3ccccc3)ccc2ncn1Cc1ccccc1", "activity change": "5.89%"}, {"smiles": "CN(c1ccccc1)c1cc(=O)c2ccnc(-c3ccc(CO)cc3)c2o1", "activity change": "-7.57%"}, {"smiles": "Cc1ccc(-c2ccc3nnc(CNC(=O)c4ccccn4)n3n2)cc1", "activity change": "-2.05%"}, {"smiles": "CCOc1ccccc1CNC(=O)c1ccc(-n2c(C)cc3c2CCC(C)C3)cc1", "note": "(stereo not given)", "activity change": "14.3%"}, {"smiles": "CCOC(=O)c1ccc(NC(=O)c2nc(SCc3ccc(F)cc3)ncc2Cl)cc1", "activity change": "-10%"}, {"smiles": "CCOc1ccccc1NC(=O)C1=C(C)Nc2ncnn2C1c1ccc(NC(C)=O)cc1", "note": "(stereo not given)", "activity change": "-19.2%"}, {"smiles": "CCOC(=O)c1ccc(CSc2nnc3cc(C)c4ccccc4n23)cc1", "activity change": "-36.2% (active)"}, {"smiles": "CN(c1ccccc1)c1cc(=O)c2ccnc(NC3CCOCC3)c2o1", "activity change": "-36.2% (active)"}, {"smiles": "O=C(Nc1ccc(C(=O)O)c(O)c1)c1ccccc1", "activity change": "7.03%"}, {"smiles": "CCN(Cc1ccccc1)C(=O)CCc1ccc2c(c1)CN(C(=O)NC(C)C)CCO2", "activity change": "-13.8%"}, {"smiles": "CC[C@@]1(C(=O)O)C[C@H](C(=O)N(C)CC(=O)O)[C@H](c2ccc(OC)cc2)N1C", "activity change": "9.58%"}, {"smiles": "Cn1c(CCC(=O)N2CC[C@H](CO)[C@H](O)C2)nc2cccnc21", "activity change": "-2.6%"}, {"smiles": "O=C(c1ccc(Cl)cc1)N1CCCC(n2cc(-c3nc(-c4ccccc4)no3)nn2)C1", "note": "(stereo not given)", "activity change": "5.18%"}, {"smiles": "CC1(C)[C@H](Cc2cc(CC3CCCCC3)on2)C[C@@H]1NC(=O)C1CCC1", "activity change": "-13.8%"}, {"smiles": "C(=C\\c1ccccc1)/CN1CCN(c2nccc(-c3cccnc3)n2)CC1", "activity change": "-36.7% (active)"}, {"smiles": "N#Cc1ccc(C(=O)Nc2ccc([C@H]3OCC(=O)N(Cc4cccnc4)[C@@H]3CO)cc2)cc1", "activity change": "-3.68%"}, {"smiles": "CCc1ccccc1NC(=O)c1ccc(F)c(S(=O)(=O)NC2CCCCCC2)c1", "activity change": "15.5%"}, {"smiles": "COc1ccc(Nc2ccnc(N3CCCC(C(=O)NCc4ccc(C(F)(F)F)cc4)C3)n2)cc1", "note": "(stereo not given)", "activity change": "-7.37%"}, {"smiles": "COCCn1c(=O)n([C@H]2CCCN(C(=O)CCc3ccccc3)C2)c2ncccc21", "activity change": "6.71%"}, {"smiles": "CC(C)(C)c1ccc(C(=O)Nc2cc(Cl)c(Br)cc2C(=O)O)cc1", "activity change": "-35.3% (active)"}, {"smiles": "Cc1cccc(-n2ncc(C(=O)N3CCc4ccccc4C3)c2C2CCN(C(=O)OC(C)(C)C)CC2)c1", "activity change": "32.7%"}, {"smiles": "CCOc1cccc2c1N[C@@H](c1ccc(C(=O)O)cc1)[C@H]1CC=C[C@@H]21", "activity change": "-85.5% (active)"}, {"smiles": "COc1cccc(CN2CCOC[C@H](Oc3ccccc3)C2)c1", "activity change": "7.17%"}, {"smiles": "Cc1ccc(C)c(NC(=O)C2CCCN(S(=O)(=O)c3cn(C)cn3)C2)c1", "note": "(stereo not given)", "activity change": "5.66%"}, {"smiles": "O=C(CN1C(=O)c2cccnc2Oc2ccc(Cl)cc21)NCCc1ccccc1", "activity change": "-2.8%"}, {"smiles": "CC1(c2ccccc2)N(Cc2ccccc2F)C(=O)OC12CCN(Cc1cccc(O)c1)CC2", "note": "(stereo not given)", "activity change": "-6.41%"}, {"smiles": "N#CC1CCN(C(=O)c2ccc3nnc(Cc4ccco4)n3c2)CC1", "activity change": "2.16%"}, {"smiles": "CCOc1ccccc1NC(=O)C1CCCN(S(=O)(=O)c2cn(C)cn2)C1", "note": "(stereo not given)", "activity change": "-25.5% (active)"}, {"smiles": "COc1cccc(Nc2n[nH]c(C(O)c3cccc(C(F)(F)F)c3)n2)c1", "note": "(stereo not given)", "activity change": "-3.83%"}, {"smiles": "Cc1cc(=O)n(CC(=O)NCCc2ccc(Cl)cc2)c(N2CCc3ccccc3C2)n1", "activity change": "19.5%"}, {"smiles": "CC(C)CCNC(=O)c1cnc2c(c1)N(Cc1ccccc1)CCC2", "activity change": "3.22%"}, {"smiles": "COc1ccc(C2Cn3nnc(C(=O)N4CCC(C(=O)NCc5ccc(C)cc5)CC4)c3CO2)cc1", "note": "(stereo not given)", "activity change": "-5.17%"}, {"smiles": "CC(C)(C)OC(=O)N1CCC(c2c(C(=O)NCc3ccccn3)cnn2-c2ccc(F)cc2)CC1", "activity change": "-1.08%"}, {"smiles": "Cc1ccc(C2(O)CCN(c3nccc(CCC(F)(F)F)n3)CC2)nc1", "activity change": "-3.3%"}, {"smiles": "Cc1cccc(C)c1-c1nc(C(=O)N2CCN(c3ncccn3)CC2)n2ccccc12", "activity change": "8.82% and 13.4%"}, {"smiles": "Cc1nn(-c2ccccc2)c2c1C(C)N(C1CCN(C(=O)C(C)C)CC1)C2=O", "note": "(stereo not given)", "activity change": "2.6%"}, {"smiles": "CCn1c2ccccc2c2cc(CN3CCN(Cc4cccc(Cl)c4)CC3)ccc21", "activity change": "-4.05%"}, {"smiles": "CC(O)CNC(=O)c1ccc(-c2ncc3cnc(C4=CCOCC4)cn23)cc1", "note": "(stereo not given)", "activity change": "-10.8%"}, {"smiles": "Cc1ccc(-c2onc(C)c2C)cc1S(=O)(=O)Nc1ccccn1", "activity change": "-25.5% (active)"}, {"smiles": "CCCC(C)N1CC2(CCN(C(=O)c3csc(C(C)C)n3)CC2)OC1=O", "note": "(stereo not given)", "activity change": "4.73%"}, {"smiles": "COC(=O)[C@H](NC(=O)[C@@H]1C[C@H](NC(=O)Nc2ccc(F)cc2F)CN1C(C)=O)C(C)C", "activity change": "-6.82%"}]}]}
